# Screening results: PubChem, several laboratories
# The list is not random: actives were taken first. Their share in the collection is about 12%.
# L major viab: reduces viability of Leishmania major promastigotes. resazurin fluorescence viability. inhibition, % at 10 µM. 200,000 compounds, 9% hits. AID 1063; in the data active means inhibition above about 50%;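 further: promastigotes grown with compound for 44 hours at 28 °C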
# CHOP inh: inhibitors of CHOP induction in ER stress response; CHO-K1 CHOP-promoter luciferase, tunicamycin-induced, 15-18 h; inhibition, % at 10 µM; 220,000 compounds, 3.8% hits; AID 2732;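 active means compounds that reduced the stress-induced luciferase reporter signal by more than about 70% of percent inhibition, limit read from the data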;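 further: 0% = tunicamycin plus vehicle and 100% = wells without tunicamycin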
# Arbovirus anti: antivirals against arbovirus infection. AID 1251. inhibition, % at 10 µM. 200,000 compounds, 0.37% hits. arbovirus infection cell-based antiviral screen; in the data active means inhibition above about 30%
# WT yeast gro inh: growth inhibition of WT yeast, mitochondrial fusion screen | mitochondrial fusion phenotypic screen, WT strain | inhibition, % at 10 µM | 190,000 compounds, 2.1% hits; in the data active means inhibition above about 58%; tested in S. cerevisiae
# Starred values were filed as active, the others as inactive; nt = not tested or not shown.
SMILES,L major viab,CHOP inh,Arbovirus anti,WT yeast gro inh
COc1ccc(OC)c(/C(O)=C/C(=O)C(=O)Nc2ccccc2OC)c1,96*,75*,2,5
O=C(Nc1ccc([N+](=O)[O-])cc1)Nc1ccc(N2CCOCC2)c2nonc12,98*,76*,-34,79*
CN(C(=O)c1ccc(S(=O)(=O)c2cccc(Cl)c2)c([N+](=O)[O-])c1)C1CCCCC1,100*,66,-33,9
CCOC(=O)C1(CCc2ccccc2)CCN(C2Cc3ccccc3C2)CC1,81*,54,6,13
Cc1cccc(/C=C/C(=O)c2ccc(NC3=NCCCS3)cc2)c1,77*,-46,-35,58
CCOC(=O)c1ccccc1NC(=O)COc1cc(=O)n(CC)c2ccccc12,-2,-71,-4,10
Cc1cc(/C=C(\C#N)C(=O)N2CCOCC2)c(C)n1C1CCCC1,nt,15,nt,nt
CCCCCCCCOC(=O)c1ccc(N)cc1,3,76*,-19,16
CC(C)[C@H](CO)N(Cc1cccc(F)c1)c1nc(Nc2cccc(Cl)c2)c2ncn(C(C)C)c2n1,nt,10,nt,nt
CCS(=O)(=O)N1CCC(C(=O)Nc2cccc(C(C)=O)c2)CC1,-2,73*,4,-23
O=c1c2ccccc2nnn1Cc1ccccc1Cl,1,6,-3,-6
CCC(c1nnnn1CCc1ccccc1)N(Cc1ccco1)Cc1cc2cccc(C)c2[nH]c1=O (stereo not drawn),99*,36,-19,34
COc1ccc2c(c1)c1nnc(SCC(=O)N3C(C)CCCC3C)nc1n2C (stereo not drawn),78*,31,-9,18
Cc1ccc(OCC(=O)NCc2cccnc2)cc1,16,-9,-7,3
Cc1ccc(C)c(Nc2c([N+](=O)[O-])cc(C(=O)N3CC(=O)Nc4ccccc43)cc2[N+](=O)[O-])c1,96*,54,0,-5
COc1ccc(CCNC(=O)c2cc(-c3cc(Cl)cc(Cl)c3)oc2C)cc1,2,70*,-2,20
CCOc1cccc(C(=O)Nc2nnc(-c3ccco3)s2)c1,-8,74*,5,-1
N#CC(C#N)=C1C=CC=CN1/C(=C\c1ccco1)C(=O)c1ccc(Cl)cc1,11,111*,-33,23
Cc1c(NC(=O)c2ccc(N3CCCC3)c([N+](=O)[O-])c2)cccc1-c1nc2ccccc2s1,71*,5,-9,-10
O=C(O)Cc1nn(Cc2ccc(Cl)cc2)c(=O)c2ccccc12,-5,4,5,6
Cc1ccc2cc(CN(CCN3CCOCC3)Cc3nnnn3Cc3ccco3)c(=O)[nH]c2c1C,-3,-1,-1,-12
O=C(O)c1ccc(Cl)c(N2C(=O)Nc3ccccc3N2O)c1,-5,9,6,-11
COc1cc(/C=C2\SC(N3CCc4ccccc4C3)=NC2=O)cc(OC)c1OC,54*,8,-8,8
CN(CCOCCOc1ccc2ccccc2c1)Cc1ccccc1,100*,71*,-25,22
Cc1ccccc1NC1=C(Cl)C(=O)OC1OC(=O)c1ccccc1C (stereo not drawn),40,60,-2,68*
SMILES,L major viab,CHOP inh,Arbovirus anti,WT yeast gro inh
COc1ccccc1Oc1ccc(S(=O)(=O)N2CCOCC2)cc1S(=O)(=O)N1CCOCC1,-2,-1,-2,9
N#CC1=C(N)Oc2cc3ccccc3cc2C1c1cccnc1 (stereo not drawn),85*,1,-5,-5
COc1ccc(-c2nc(=S)c3c([nH]2)Oc2ccc(C)cc2C3)cc1O,97*,31,28,13
Cc1cccc(C)c1NC(=O)CSc1ncnc2nc[nH]c12,-6,25,5,2
O=C(NCc1cccs1)c1cccnc1Cl,-5,20,-2,-6
O=C(Nc1ccccc1)C1Cc2ccccc2CN1C(=O)c1ccco1 (stereo not drawn),11,15,-2,-13
O=C(NCc1ccco1)c1ccc(N2CCCCC2)c([N+](=O)[O-])c1,63*,70*,-5,8
COC(=O)c1cnc(Oc2ccc(NC(=O)NC(=O)c3ccccc3Cl)cc2)cc1C(F)(F)F,nt,0,nt,nt
O=C(C1CC(=O)N(C2CCCC2)C1)N1CCC(Cc2ccccc2)CC1 (stereo not drawn),70*,-17,1,16
CCOc1ccc(-n2cc(C(=O)c3cc(Cl)ccc3O)cc(C#N)c2=O)cc1,41,12,11,59*
Cc1ccc(S(=O)(=O)Nc2ccc(N=Nc3ccc(O)cc3)cc2)cc1,-1,42,-32,71*
COc1ccc(CCN2C(=O)NC(NC(=O)CC(C)C)(C(F)(F)F)C2=O)cc1OC (stereo not drawn),45,14,3,-3
O=C1CN(C(=O)COc2ccc(F)cc2Br)c2ccccc2N1,-2,-8,-5,-23
CC1CCCN(CCC(=O)Nc2ccc3c(c2)CCC3)C1 (stereo not drawn),61*,-10,1,2
CN(C)CCNC(=O)COc1ccc(Cl)cc1Cl,0,1,5,-21
COc1ccc(F)cc1C(=O)C1CCCN(Cc2c[nH]c3ccccc23)C1 (stereo not drawn),42,22,13,15
COc1ccccc1/C=C(/C(=O)OCC(=O)Nc1ccccc1C)c1ccccc1,-4,45,6,49
O=C(O)c1ccccc1-c1ccccc1C(=O)NNc1ccc([N+](=O)[O-])cc1,nt,0,nt,nt
C=CCn1c(SCC(=O)NCCCC)nc2scc(-c3ccco3)c2c1=O,0,93*,-3,27
COc1cccc(CC2CC(=O)N(c3ccc4c(C)cc(=O)oc4c3)C2=O)c1 (stereo not drawn),-8,4,3,6
N#CC1=C(N)OC2=C(C(=O)CC(c3ccco3)C2)C1c1ccc(OCc2c(F)cccc2Cl)cc1 (stereo not drawn),11,18,-5,2
O=C(COC(=O)/C(=C/c1cccs1)c1cccs1)NC(c1ccccc1)c1ccccc1,97*,50,5,36
COc1cc(C(=O)OCCN2CCOCC2)ccc1O,56*,3,15,-6
COc1cccc(N2CCN(CC(=O)c3c[nH]c4ccc(OC)cc34)CC2C)c1 (stereo not drawn),73*,37,2,4
O=C(c1ccc(Cl)cc1)N1CCN(c2ccc([N+](=O)[O-])c(NCc3cccnc3)c2)CC1,85*,nt,nt,nt
SMILES,L major viab,CHOP inh,Arbovirus anti,WT yeast gro inh
CCCCOc1cccc(C(=O)O)c1,-9,14,1,8
O=C(CN1CCN(c2ccccc2Cl)CC1)NC1CCCc2ccccc21 (stereo not drawn),0,44,9,33
CC(C)OCCCNC(=O)CCSc1ccc(Cl)cc1,-5,-19,5,-3
Cc1cc(N2CCN(C(=O)c3ccco3)CC2)n2ncc(-c3ccccc3)c2n1,16,-1,-3,93*
COc1cccc(C2CC(c3ccc(Br)cc3)=NN2C(=O)c2ccncc2)c1OC (stereo not drawn),61*,-17,-18,37
Cc1cccc(CNC(=O)CCc2nnc(C3CCCCC3)o2)c1,-8,26,4,-6
Cc1ccc(C(=O)N/N=C/c2ccc(-c3ccccc3[N+](=O)[O-])o2)cn1,72*,5,-5,-2
O=S(=O)(c1ccc(C2CCCCC2)cc1)N1CCCC1,4,65,0,54
